The list is not random: actives were taken first. Their share in the collection is about 7.9%.
HCV inh: inhibitors of hepatitis C virus infection. Huh7.5.1 HCVcc-Cre infection, luciferase reporter, 44 h. actives 3.4% (n = 340,000). AID 651820. Potency, µM (titrated, usually from 41.8 µM), for inactives: at the highest dose activity change, negative = inhibition, hits mostly inhibitors; active means well fitted inhibition curve with a large enough effect; inconclusive means small, poorly fitted or top-dose-only effect, or another doubt; inactive means no such curve, though single readings can be large or run the other way; further: potency means the concentration at half of the fitted maximal effect
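Antiviral activity was scored by luciferase reporter output from cells infected with HCVcc-Cre (~0.5 moi) in presence of compound, 44 h infection period, cells seeded 1,000/well 4 h prior.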
LASV entry inh: inhibitors of Lassa virus binding or cell entry; Lassa virus pseudotype entry inhibition, cell reporter; Potency, µM (top dose mostly 37.9 µM), inactives show at the highest dose activity change, negative = inhibition, usual class: inhibitors; actives 1.2% (n = 300,000); AID 540256; calls by dose curve; tested in HEK293 cells; further: potency means the concentration at half of the fitted maximal effect; nearly all actives have a fitted effect of over 50% in size
FMDV antiviral: foot and mouth disease virus antiviral activity; actives 1.2% (n = 410,000); Potency, µM (series often up to 57.9 µM), inactives show at the top dose activity change, negative = inhibition, actives largely listed as inhibitors; FMDV antiviral cell-based qHTS; calls by dose curve; tested in HEK293T cells; further: read-out not given here; potency means the concentration at half of the fitted maximal effect; nearly all actives have a fitted effect of over 45% in size
HCMV inh: inhibitors of human cytomegalovirus; activity change, negative = inhibition, % at 57.5 µM; HFF cells, HCMV-luciferase reporter, 72 h; active compounds read low; AID 1259415; actives 4.5% (n = 410,000); in the data active means activity change below about -60%; inconclusive means no clear call, values can overlap the other calls; inactive means above about -39%
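Two-dose cell screen: HFF monolayers treated with compounds and infected with luciferase-expressing HCMV at 1 PFU/cell, 72 h at 37C, then lysed for luciferase measurement.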
Marburg entry inh: blocks Marburg virus binding to or entry into cells; Potency, µM (titrated, usually from 37.8 µM), inactives show at the highest dose activity change, negative = inhibition, actives largely listed as inhibitors; Marburg virus pseudotyped entry inhibition, cell reporter; actives 1.8% (n = 300,000); calls by dose curve; tested in HEK293 cells; further: potency means the concentration at half of the fitted maximal effect
* hit, by the source's call; ! = a repeat was not active; [ ] = dose if it differs, or a comment. On the % scale 0 is the no-effect control and ±100 the full control effect.

Screening CCN1CCN(c2cc(N3CCc4ccccc4C3)c(F)cc2[N+](=O)[O-])CC1 returned HCV inh 4.5µM*, LASV entry inh inconclusive, FMDV antiviral -26%, HCMV inh -25 and Marburg entry inh 14µM*.
Cc1ccc(Nc2nc3ccccc3s2)c(C)c1 was read as HCV inh -4%, LASV entry inh 10µM*, FMDV antiviral -37%, HCMV inh 72 and Marburg entry inh 8.2µM*.
For C=CCN1c2ccccc2[C@]23CCC(=O)N(CC4CC4)C2=NC(C(=O)OC)=C(C(=O)OC)[C@H]13 the results were Marburg entry inh 19%[14.2 µM].
`N#Cc1nc(NCC(F)F)nc(Nc2cc(F)cc(F)c2)n1` gave FMDV antiviral 11µM* and HCMV inh -38.
For Cc1ccc(NC(=O)c2cc(-c3cc(Cl)ccc3C)n[nH]2)cc1NS(C)(=O)=O the results were FMDV antiviral 25µM* and HCMV inh -83*.
COc1cc2c(=O)c(S(=O)(=O)c3ccccc3)cn(CC(=O)Nc3ccccc3C)c2cc1OC was read as LASV entry inh 18%[46.1 µM], FMDV antiviral 12%, HCMV inh 6 and Marburg entry inh -24%[46.1 µM].
Screening CCCCN1C(=O)c2ccc(C(=O)Nc3ccc(C)c(S(=O)(=O)N(C)C)c3)cc2C1=O returned HCV inh inconclusive, LASV entry inh -28%, FMDV antiviral 18µM*, HCMV inh -28 and Marburg entry inh inconclusive.
Screening CCOC(=O)C1=C(C)N=c2s/c(=C/c3ccccc3)c(=O)n2C1c1ccc(OC)c(OC)c1 (configuration not stated) returned HCV inh -4%, LASV entry inh -17%, FMDV antiviral inconclusive, HCMV inh 33 and Marburg entry inh -9%.
Screening Cc1cc2ncn(S(=O)(=O)c3ccc(S(N)(=O)=O)cc3)c2cc1C returned HCV inh -15%, FMDV antiviral -17% and HCMV inh 56.
Screening CCn1cc(C(=O)N[C@@H](CCSC)C(=O)NCCN2CCOCC2)c(=O)c2cc3c(cc21)OCO3 returned HCV inh 12%, FMDV antiviral 13% and HCMV inh active.
For CNc1nc2cnc(Nc3cccc(OC)c3)cc2n1Cc1ccc(OC)c(OC)c1 the results were HCMV inh 24.
`CCCCC[C@@H](/C=C/C1C(=O)C=C[C@H]1C/C=C\CCCC(=O)O)OC(C)=O` (some centres not stated) gave HCV inh -6%[8.37 µM], FMDV antiviral 35µM* and HCMV inh 112.
Cn1ncc2c(Nc3ccc(Cl)cc3)ncnc21 was read as HCV inh 11%, FMDV antiviral 56% and HCMV inh active.
`Cc1ccccc1/C=C/C12NC(=O)CN1c1ccccc1C2(C)C` (configuration not stated) gave HCV inh -21%, LASV entry inh -2%, FMDV antiviral 19%, HCMV inh -11 and Marburg entry inh -4%.
Screening O=C(CCc1nc2ccccc2c(=O)[nH]1)NCCN1C(=O)S/C(=C\c2ccc(OC(F)F)cc2)C1=O returned HCV inh inconclusive, LASV entry inh -19%, FMDV antiviral 0%, HCMV inh -24 and Marburg entry inh -3%.
Screening COCCOC(=O)C1=C(C)NC(C)=C(C(=O)OC(C)C)[C@@H]1c1cccc([N+](=O)[O-])c1 returned FMDV antiviral -13% and Marburg entry inh inconclusive.
CCCC(=O)NCC(c1cccs1)S(=O)(=O)c1ccc(Cl)cc1 (configuration not stated) was read as HCV inh 7%, LASV entry inh inconclusive, FMDV antiviral 26%, HCMV inh -103* and Marburg entry inh 7%[46.1 µM].
`CC(=O)Nc1ccc(-c2ccnc3c2CC(C(=O)Nc2ccc(Cl)c(C(F)(F)F)c2)O3)cc1` (configuration not stated) gave FMDV antiviral 0% and HCMV inh -26.
`CNc1nc2cnc(Nc3ccc(C(F)(F)F)cc3)cc2n1-c1cc(OC)c(OC)c(OC)c1` gave HCMV inh -14.

Screens: PubChem, National Center for Advancing Translational Sciences (NCATS)
